Results: PubChem BioAssay
Active and inactive are the calls of the source.

Experiments:
[1] = test system: Human papillomavirus type 1a protein E7 (residues 44-93); assay: HPV1a E7 fragment binders on microarrays, primary screen, biochemical, small-molecule microarray, residues 44-93, 635 nm fluorescence (AID 1108); conditions: small-molecule microarray binding, fluorescence 635 nm; higher = more signal;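 further: E7 fragment applied at 1 µg/mL in TBST for 1 h at 4 C; score combines spot fluorescence with its signal to noise ratio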
[2] = modulators of HCV replicon luciferase signal, primary screen, HCV replication inhibitor project, Huh7 cells, luciferase reporter (AID 1109); conditions: 48 h, higher = more signal;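 further: huh7 hepatoma cells harbouring a luciferase neomycin HCV replicon reporter; luciferase luminescence as measure of HCV replicon replication; test concentration not given here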
[3] = molecular target: Left-right determination factor 2 (Homo sapiens) (UniProt O00292); assay: LEFTY2 binders on small-molecule microarrays, primary screen, biochemical, small-molecule microarray, 635 nm fluorescence scan (AID 1110); conditions: LEFTY2 binding, higher = more signal
[4] = molecular target: Calmodulin-1 (Homo sapiens) (UniProt P0DP23); assay: CALM1 binders on microarrays, EGTA buffer, profiling panel, biochemical, small-molecule microarray, Cy5-labelled CALM1 (AID 1111); conditions: Cy5-CALM1 binding fluorescence, higher = more signal;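 further: labelled calmodulin applied in Tris saline Tween buffer holding calcium plus EGTA and DTT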
[5] = molecular target: Calmodulin-1 (Homo sapiens) (UniProt P0DP23); assay: calcium-bound CALM1 binders on microarrays, profiling panel, artefact control for SMM control-protein annotation, biochemical, small-molecule microarray, Cy5-labelled CALM1, plus calcium (AID 1112); conditions: Cy5-CALM1 binding fluorescence, higher = more signal;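 further: score merges spot fluorescence with signal to noise from triplicate slides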
[6] = small-molecule microarray binders of probe aWnt5a, primary screen, biochemical, biotinylated probe, 635/667 nm fluorescence (AID 1113); conditions: higher = more signal;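 further: score merges 667 nm fluorescence intensity with signal-to-noise per printed feature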
[7] = small-molecule microarray binders of probe aShh, primary screen, biochemical, biotinylated probe, 635/667 nm fluorescence (AID 1114); conditions: higher = more signal;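 further: probe is biotin-labelled aShh protein from a stem cell growth factor screen; measures binding of labelled protein to compounds printed on the slide; score merges feature fluorescence at 667 nm with signal-to-noise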
[8] = small-molecule microarray binders of probe aNog, primary screen, biochemical, biotinylated probe, 635/667 nm fluorescence (AID 1115); conditions: higher = more signal;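 further: probe is biotinylated aNog protein used at 0.15 µg/mL for 1 h at 4 C; z-score combines 667 nm fluorescence of each spot with its signal to noise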
[9] = molecular target: Torsin-1A-interacting protein 1 (Homo sapiens) (UniProt Q5JTV8); assay: LAP1 binders from COS7 cell lysate, primary screen, small-molecule microarray, 635/667 nm fluorescence (AID 1116); conditions: COS7-hLAP1 lysate binding, 635 nm fluorescence, higher = more signal
[10] = molecular target: Alpha-bungarotoxin (Bungarus multicinctus) (UniProt P60615); assay: alpha-bungarotoxin binders on microarray, profiling panel, artefact control for SMM control protein annotation, biochemical, small-molecule microarray, Alexa647 label, 635/667 nm fluorescence (AID 1117); conditions: alpha-BTX-A647 binding fluorescence, higher = more signal
Albumin (Bos taurus) = Albumin (Bos taurus) (UniProt P02769); assay: bovine serum albumin binders on microarray, profiling panel, artefact control for SMM control protein annotation, biochemical, small-molecule microarray, Alexa647 label, 635/667 nm fluorescence (AID 1118); conditions: BSA-A647 binding, fluorescence 635 nm, higher = more signal;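 further: score merges 667 nm emission intensity and signal-to-noise per printed compound spot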
[11] = small-molecule microarray binders of probe aXIP, primary screen, biochemical, NeuroSMM set, 635/667 nm fluorescence (AID 1119); conditions: higher = more signal, called active from +8 up or from −8 down;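 further: probe is the protein aXip251-270 applied at 1 µg/mL to compound-printed slides; binding of probe to printed compounds measured as 667 nm fluorescence plus signal to noise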
[12] = small-molecule binders of probe aNOTCH3, primary screen, biochemical, small-molecule microarray, 635/667 nm fluorescence (AID 1120); conditions: higher = more signal;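 further: probe is a biotin-tagged antibody raised against NOTCH3 rather than NOTCH3 protein; score merges spot fluorescence near 667 nm with spot signal to noise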
[13] = small-molecule binders of probe aNOTCH2, primary screen, biochemical, small-molecule microarray, 635/667 nm fluorescence (AID 1121); conditions: higher = more signal;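 further: score merges feature fluorescence read at 667 nm with its signal to noise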
[14] = molecular target: Carbonic anhydrase 2 (Homo sapiens) (UniProt P00918); assay: CAII small-molecule binders, profiling panel, biochemical, small-molecule microarray, Alexa647-labelled CAII (AID 1122); conditions: CAII-A647 binding fluorescence, higher = more signal
[15] = COS7 lysate on small-molecule microarray, probe aHis, 635 nm (AID 1123); conditions: COS7 cell lysate, fluorescence, higher = more signal;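 further: z-score combines 667nm fluorescence intensity with signal-to-noise per printed compound spot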
[16] = compound binding in COS7 lysate, probe aLAP1, primary screen, cell lysate, small-molecule microarray (AID 1124); conditions: probe aLAP1, fluorescence, higher = more signal;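 further: lysate comes from COS7 cells expressing LAP1 and is applied at 0.3 µg/mL; score merges spot fluorescence near 667 nm with signal-to-noise over triplicate slides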
Sam68 (KHDRBS1) = assay: Sam68 small-molecule binders, primary screen, biochemical, small-molecule microarray, 635 nm fluorescence (AID 1125); conditions: small-molecule microarray binding, higher = more signal;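 further: score merges 667 nm channel intensity with signal to noise over triplicate slides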
[17] = test system: Chordin-like protein 2 (CHRDL2); assay: CHRDL2 small-molecule binders, primary screen, biochemical, small-molecule microarray, 635 nm fluorescence (AID 1126); conditions: small-molecule microarray binding, fluorescence 635 nm; higher = more signal;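 further: printed compound slides probed with Chrdl2 protein at 4 µg/mL for 1 h at 4 C; score merges 667 nm emission intensity with signal to noise over three replicate slides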
[18] = molecular target: Concanavalin-A (Canavalia ensiformis) (UniProt P02866); assay: ConA small-molecule binders, primary screen, artefact control for SMM control protein annotation, biochemical, small-molecule microarray, Alexa647 label, 635 nm (AID 1127); conditions: ConA-A647 binding fluorescence, higher = more signal;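 further: z combines 667 nm emission intensity with signal-to-noise across three replicate slides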
Concanavalin-A (Canavalia ensiformis), sequence (P02866 whole entry, looked up): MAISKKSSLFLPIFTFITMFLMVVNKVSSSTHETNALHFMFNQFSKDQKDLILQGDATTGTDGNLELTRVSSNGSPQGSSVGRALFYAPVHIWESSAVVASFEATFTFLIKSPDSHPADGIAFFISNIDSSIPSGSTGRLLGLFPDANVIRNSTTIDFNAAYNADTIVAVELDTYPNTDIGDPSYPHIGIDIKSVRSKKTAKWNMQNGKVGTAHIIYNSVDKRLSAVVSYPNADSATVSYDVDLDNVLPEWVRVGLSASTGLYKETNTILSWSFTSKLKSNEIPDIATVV

Left-right determination factor 2 (Homo sapiens), sequence (O00292 whole entry, looked up): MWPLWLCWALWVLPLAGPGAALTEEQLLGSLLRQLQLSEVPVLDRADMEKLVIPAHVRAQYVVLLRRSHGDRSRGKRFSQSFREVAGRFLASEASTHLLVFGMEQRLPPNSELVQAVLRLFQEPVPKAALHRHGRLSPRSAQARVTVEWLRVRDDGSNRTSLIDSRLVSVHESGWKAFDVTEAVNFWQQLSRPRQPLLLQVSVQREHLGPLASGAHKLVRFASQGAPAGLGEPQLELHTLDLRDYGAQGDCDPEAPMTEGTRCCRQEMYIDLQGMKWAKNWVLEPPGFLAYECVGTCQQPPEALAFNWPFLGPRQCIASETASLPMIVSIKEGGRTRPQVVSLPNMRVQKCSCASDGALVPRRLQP
Torsin-1A-interacting protein 1 (Homo sapiens), sequence (Q5JTV8 whole entry, looked up): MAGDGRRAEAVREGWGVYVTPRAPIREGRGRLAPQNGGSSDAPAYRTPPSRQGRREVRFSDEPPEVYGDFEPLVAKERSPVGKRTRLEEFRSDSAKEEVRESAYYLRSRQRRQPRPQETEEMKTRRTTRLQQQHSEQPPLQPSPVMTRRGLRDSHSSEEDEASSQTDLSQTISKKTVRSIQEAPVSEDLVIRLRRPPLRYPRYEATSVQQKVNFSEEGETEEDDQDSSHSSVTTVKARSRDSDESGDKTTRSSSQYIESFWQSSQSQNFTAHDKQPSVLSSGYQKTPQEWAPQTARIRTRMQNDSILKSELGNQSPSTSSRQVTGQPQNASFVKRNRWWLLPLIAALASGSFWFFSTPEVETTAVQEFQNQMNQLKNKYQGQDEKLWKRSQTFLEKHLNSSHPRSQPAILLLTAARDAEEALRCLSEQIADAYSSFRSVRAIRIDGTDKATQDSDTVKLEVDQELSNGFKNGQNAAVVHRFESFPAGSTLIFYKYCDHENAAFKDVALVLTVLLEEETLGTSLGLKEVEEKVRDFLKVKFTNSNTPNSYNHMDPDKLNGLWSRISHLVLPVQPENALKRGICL
Albumin (Bos taurus), sequence (P02769 whole entry, looked up): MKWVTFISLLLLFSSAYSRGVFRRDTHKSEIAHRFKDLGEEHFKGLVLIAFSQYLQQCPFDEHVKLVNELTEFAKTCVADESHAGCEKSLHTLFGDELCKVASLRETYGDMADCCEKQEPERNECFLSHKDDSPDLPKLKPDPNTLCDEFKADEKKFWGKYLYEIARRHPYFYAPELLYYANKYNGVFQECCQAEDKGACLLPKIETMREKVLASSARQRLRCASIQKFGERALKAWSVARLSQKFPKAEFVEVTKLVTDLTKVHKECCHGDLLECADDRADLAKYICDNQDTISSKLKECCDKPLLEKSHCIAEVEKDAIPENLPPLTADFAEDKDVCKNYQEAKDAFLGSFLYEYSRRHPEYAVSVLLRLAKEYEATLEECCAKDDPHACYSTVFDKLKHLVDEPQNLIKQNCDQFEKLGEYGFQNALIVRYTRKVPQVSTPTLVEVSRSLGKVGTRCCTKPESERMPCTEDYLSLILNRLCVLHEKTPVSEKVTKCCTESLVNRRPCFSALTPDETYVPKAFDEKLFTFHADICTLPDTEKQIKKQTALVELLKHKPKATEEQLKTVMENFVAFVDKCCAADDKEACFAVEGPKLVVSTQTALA
Alpha-bungarotoxin (Bungarus multicinctus), sequence (P60615 whole entry, looked up): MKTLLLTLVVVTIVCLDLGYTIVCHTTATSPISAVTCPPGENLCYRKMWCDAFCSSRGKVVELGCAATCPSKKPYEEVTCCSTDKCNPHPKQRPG

Compound | composite z-score [1] | z-score [2] | composite z-score [3] | composite z-score [4] | composite z-score [5] | composite z-score [6] | composite z-score [7] | composite z-score [8] | composite z-score [9] | composite z-score [10] | composite z-score (Albumin (Bos taurus)) | composite Z-score [11] | composite z-score [12] | composite z-score [13] | composite z-score [14] | composite z-score [15] | composite z-score [16] | composite z-score (Sam68 (KHDRBS1)) | composite z-score [17] | composite z-score [18]
C[N+](C)(C)CCCC[C@@H]1NC(=O)[C@H]2C[C@@H](C(=O)NCCCCCNC(=O)CS)[C@@H](c3cccc(OCCO)c3)N2C1=O | -0.0364 | -0.709 | -0.259 | -0.0728 | 0.297 | -0.103 | -0.0626 | -0.234 | 0.707 | -0.307 | 0.479 | 0.518 (inactive) | -0.0881 | -0.115 | 0.69 | 1.63 | 0.985 | 0.165 | 0.245 | 0.896
C=C(CCCC)/C(=C/C[C@H](OC(=O)c1ccncc1)c1ccccc1OCCO)c1cc(C(=O)OC)ccc1OC | 1.22 | -2.89 | -0.015 | -0.0646 | -0.636 | -0.0331 | 0.0684 | -0.305 | 0.869 | -0.056 | -0.172 | -0.0743 (inactive) | -0.0362 | -0.145 | 0.63 | 1.2 | 0.127 | 1.05 | 0.647 | 0.749
COCC(=C=CC[C@H](O)c1ccccc1OCCO)C[C@H](O)COCc1ccccc1 | 1.2 | -1.51 | 0.0832 | 0.324 | -0.678 | -0.0685 | 0.275 | 0.589 | 1.36 | -0.346 | 0.816 | 0.0117 (inactive) | 0.304 | -0.148 | 0.505 | 2.08 | 1.81 | 1.14 | 0.0973 | 0.245
CCCCN1CC=CC23O[C@@H]4/C=C\CCCOC(=O)C4[C@H]2C(=O)N(C(CO)C(C)C)[C@@H]3C1=O (stereo not given in full) | -0.0052 | -0.134 | 0.272 | -0.11 | -0.0085 | -0.0482 | 0.0469 | -0.51 | 0.0974 | -0.838 | -0.745 | -0.108 (inactive) | -0.0339 | -0.0504 | 0.781 | 0.0745 | -0.158 | 0.239 | -0.0768 | -0.592
COC(=O)[C@@]1(Cc2ccc(F)cc2)[C@H]2c3cc(C(=O)N(C)C)n(C)c3C[C@H]2CN1C(=O)c1ccccc1 | 0.0469 | -0.275 | -0.21 | 1.1 | 0.815 | 0.0095 | 0.705 | 1.01 | 0.509 | 0.0278 | 0.637 | 0.343 (inactive) | 0.224 | 0.352 | 0.777 | 1.37 | 0.33 | -0.333 | -0.401 | 0.768
[N-]=[N+]=NCc1ccccc1[C@@H]1OC(c2ccc(OCCCO)cc2)=N[C@]1(Cc1ccccc1N=[N+]=[N-])C(=O)NCC(O)CO (stereo not given in full) | 1.18 | -1.41 | -0.262 | 2.58 | 1.23 | 0.61 | 0.0048 | 2.34 | 2.74 | 0.895 | 0.98 | 0.71 (inactive) | 0.409 | 0.252 | 0.614 | 3.16 | 0.695 | 1.32 | -0.703 | 1.11
CC1CC/C=C\[C@H]2OC34C=CCN(Cc5ccccc5)C(=O)[C@H]3N(CCCCCCO)C(=O)[C@@H]4C2C(=O)O1 (stereo not given in full) | -0.504 | -0.117 | -1.26 | 0.284 | 0.636 | -0.12 | -0.0146 | -0.0007 | 2.32 | -1.2 | 0.434 | -0.213 (inactive) | -0.383 | -0.133 | 0.895 | 0.42 | 0.718 | -0.957 | -0.993 | -1.45
COc1cc(CO)cc(I)c1O[C@H]1C=C(C(=O)NCCO)C[C@@H]2O[C@H]12 | 1.4 | -1.32 | 0.873 | 3.38 | 1.48 | 0.055 | -0.352 | -0.646 | 1.94 | 2.81 | -0.39 | 1.49 (inactive) | -0.0311 | -0.0596 | 0.465 | 1.07 | 0.0543 | 1.3 | 1.36 | 1.01
C=CCC(OC(C)=O)[C@@H]1[C@@H](N(Cc2cccc3ccccc23)C(=O)Cc2ccc(OC)cc2)c2cc(OCCCO)ccc2N1C(=O)c1ccc2ccccc2c1 (stereo not given in full) | 0.233 | -0.922 | 0.139 | 0.468 | -0.385 | -0.0398 | 0.138 | -0.23 | 0.119 | 0.337 | 0.226 | -0.0662 (inactive) | 0.0232 | -0.143 | 0.331 | 0.481 | -0.0588 | -0.278 | 0.0839 | 0.0699
O=C1C2C=CC(C(O)C3CCCCC3)N(n3cnnc3)C2C(=O)N1Cc1ccccc1 (stereo not given) | 1.45 | -0.911 | -0.0665 | 0.879 | -0.195 | 0.0914 | -0.0064 | 1.07 | 0.598 | 0.496 | 0.835 | 0.288 (inactive) | 0.341 | -0.0527 | 0.597 | 2.23 | 0.343 | 1.29 | -0.0651 | 0.698
CN1C(=O)C2C(C1=O)C1C=C(c3ccc(CO)cc3)C2C(C2CC2)N1C (stereo not given) | 0.208 | 0.203 | 0.0075 | 0.0024 | 0.103 | -0.0664 | -0.138 | -0.0606 | 0.149 | 0.219 | 0.876 | 0.111 (inactive) | -0.0947 | -0.0859 | 0.431 | -0.415 | -0.0324 | 0.164 | 0.0323 | 0.0875
OCCCC1=CC(c2ccc(CN3CCCC3)cc2)N(Cc2cccc(OC(F)(F)F)c2)CC1 (stereo not given) | -0.526 | -4.72 | -0.103 | -0.197 | 0.769 | -0.096 | -0.0769 | -0.0898 | 0.779 | -0.371 | 0.465 | 0.451 (inactive) | 0.0642 | -0.0907 | -0.0985 | 0.251 | -0.309 | -0.0506 | 0.248 | -0.796
COCCOC(=O)N1C(=O)[C@@]2(c3cc(C#CCC(C(=O)OC)C(=O)OC)ccc31)[C@H](C(N)=O)[C@H]1C(=O)O[C@H](c3ccccc3)[C@H](c3ccccc3)N1[C@@H]2c1ccc(O)cc1 | 1.42 | -2.77 | 0.713 | 1.01 | 0.0194 | 0.0179 | 0.0328 | -0.543 | 1.08 | 1.61 | 0.751 | -0.642 (inactive) | 0.104 | -0.0282 | 0.407 | 1.97 | 0.134 | 1.3 | 0.778 | 0.951
N#Cc1ccc(NN2C(C(O)C3CC=CCC3)C=CC3C(=O)N(c4ccccc4)C(=O)C32)cc1 (stereo not given) | 1.48 | -0.137 | 0.0779 | 0.0301 | -0.753 | -0.13 | 0.0639 | 0.313 | 0.102 | 1.17 | 1.03 | -0.098 (inactive) | 0.106 | -0.0037 | 0.486 | 3.13 | 0.452 | 1.32 | 0.0572 | 1.14
NC(=O)NCC#Cc1ccc2c(c1)[C@]1(C(=O)N2)[C@H](c2ccc(OCCO)cc2)N2[C@H](c3ccccc3)[C@H](c3ccccc3)OC(=O)[C@H]2[C@@H]1C(=O)O | -0.979 | -0.591 | -0.644 | 0.024 | 0.991 | -0.122 | -0.102 | 0.281 | 0.561 | 2.44 | 0.544 | 0.196 (inactive) | -0.0918 | -0.132 | 0.256 | 0.157 | -0.23 | -0.761 | -0.736 | 1.04
